Results as given in PubChem BioAssay (EPA / NIEHS).
The source made the active and inactive calls. The calls were made as follows: active = hit-call score of the fitted dose curve at least 0.9, where 1 is the maximum; inactive = score below 0.9.

The molecules below were run on Thrombomodulin, THBD (gene 7056) (assay: BSK_3C_Thrombomodulin: BioMAP Diversity Plus: 3C Assay for Thrombomodulin Biomarker Activity (AID 2283029)). Conditions: primary human endothelial cells (HUVEC); actives raise or lower the signal.
Procedure: BSK_3C is a cell-based, multiplexed-readout assay that uses umbilical vein endothelium, a human vascular primary cell, with measurements taken at 24 hours after chemical dosing in a 96-well plate.BSK_3C_Thrombomodulin is an assay component measured in the BSK_3C assay. It measures Thrombomodulin antibody related to regulation of gene expression using ELISA technology.Data from the assay component BSK_3C_Thrombomodulin was analyzed into 1 assay endpoint. This assay endpoint, BSK_3C_Thrombomodulin, was analyzed with bidirectional fitting relative to DMSO as the negative control and baseline of activity. Using a type of binding reporter, gain or loss-of-signal activity can be used to understand changes in the signaling as they relate to the gene THBD. Furthermore, this assay endpoint can be referred to as a primary readout, because this assay has produced multiple assay endpoints where this one serves a signaling function. To generalize the intended target to other relatable targets, this assay endpoint is annotated to the gpcr intended target family, where the subfamily is rhodopsin-like receptor.
The levels of cell surface (or secreted, indicated by the prefix "s") biomarker endpoints were measured by ELISA. Overt cytotoxicity to cells in confluent adherent cultures (all systems other than the BT system) was assessed by measuring total protein levels using sulforhodamine B (SRB) staining in parallel cultures at the time of biomarker measurements, indicated as SRB endpoints. For proliferation assays for adherent cell types, individual cell types are cultured at sub-confluence and relative cell numbers quantified by SRB staining at time points optimized for each system (48 h: 3C and CASM3C systems; 72 h: BT and HDF3CGF systems; 96 h: SAg system). SRB was performed by staining cells with 0.1% SRB after fixation with 10% TCA and reading wells at 560 nm.Viability and proliferation of PBMC (T cells) was quantified by Alamar Blue reduction for the SAg and BT systems. For PBMC viability (referred to as PBMC Cytotoxicity within the assay endpoint names), cells were plated (75,000/well in a 96-well plate) and then chemical samples added for 1 h before addition of activators, SEB and TSST-1 (20 ng/mL final concentration each). Cells were incubated for 90 h. Then, Alamar Blue (20 uL/well) (Invitrogen, Cat DAL1100) was added for 6 h, and the plates were read with a fluorescence microplate reader at 546/580 nm (excitation/emission). For PBMC proliferation, cells were plated and activated as above but incubated for only 16 h prior to addition of Alamar Blue. Plates were read after 6 h.
With `Cc1ccc(Nc2ccc(O)c3c2C(=O)c2ccccc2C3=O)cc1` the outcome was “inactive”.
For `Nc1cc([N+](=O)[O-])ccc1O`, the outcome was “inactive”.
In the case of `O=P(c1ccccc1)(c1ccccc1)c1ccccc1`, the outcome is reported as “inactive”.
For `O=C1CCCCCCCCCCCCCCO1`, the AC50 was 20 µM (active).
With `O=C(O)C[C@H](O)C[C@H](O)/C=C/c1c(C2CC2)nc2ccccc2c1-c1ccc(F)cc1` the outcome was “inactive”.
In the case of `BrC1CCC(Br)C(Br)CCC(Br)C(Br)CCC1Br` (stereo not given), the outcome is reported as “inactive”.
For `CCCCCCCCCC=O`, the outcome was “inactive”.
`OC1OC[C@@H](O)[C@H](O)[C@H]1O` (stereo not given in full) was tested, and the outcome was “inactive”.
For `COc1cc(C=O)ccc1OC(=O)C(C)C`, the outcome was “inactive”.
For `CC[Si](OC(C)=O)(OC(C)=O)OC(C)=O`, the outcome was “inactive”.
`N#Cc1ccc(CC(=NNC(=O)Nc2ccc(OC(F)(F)F)cc2)c2cccc(C(F)(F)F)c2)cc1` was tested, and the outcome was “inactive”.
For `CCCCCCCCCCCCCCCCCC(=O)OCC(CC)CCCC` (stereo not given), the outcome was “inactive”.
With `CC1CCC(C(C)CS)CC1S` (stereo not given) the outcome was “inactive”.
In the case of `Cc1ccc(O)c(C(C)(C)C)c1`, the AC50 is reported as 30.8 µM (active).
In the case of `C=CCOC(=O)CCC1CCCCC1`, the outcome is reported as “inactive”.
In the case of `CNC[C@H](O)c1cccc(O)c1`, the outcome is reported as “inactive”.
For `CCCCC/C=C/C=C/C=O`, the outcome was “inactive”.
With `CCn1c2ccccc2c2cc(N)ccc21` the outcome was “inactive”.
In the case of `CCc1c(C)cc(N)c(CC)c1N`, the outcome is reported as “inactive”.
`C=C(C)C(=O)O[C@H]1C[C@@H]2CC[C@@]1(C)C2(C)C` was tested, and the outcome was “inactive”.
For `O=C(O)c1cn(C2CC2)c2cc(N3CCNCC3)c(F)cc2c1=O`, the outcome was “inactive”.
For `Cc1ccc2n[nH]nc2c1`, the outcome was “inactive”.
`CC(=O)/C=C/C1=C(C)CCCC1(C)C` was tested, and the outcome was “inactive”.
For `c1ccc2sc(SN(C3CCCCC3)C3CCCCC3)nc2c1`, the outcome was “inactive”.
`C#C[C@]1(O)CC[C@H]2[C@@H]3CCC4=Cc5oncc5C[C@]4(C)[C@H]3CC[C@@]21C` was tested, and the outcome was “inactive”.
`O=C1OC2(c3cc(Br)c(O)c(Br)c3Oc3c2cc(Br)c(O)c3Br)c2c(Cl)c(Cl)c(Cl)c(Cl)c21` was tested, and the AC50 was 13.2 µM (active).
For `CCC(=O)OCc1ccccc1`, the outcome was “inactive”.
With `CC(=O)Nc1ccccc1O` the outcome was “inactive”.
For `CC1COc2ccccc2N1C(=O)C(Cl)Cl` (stereo not given), the outcome was “inactive”.
In the case of `CN(CCOc1ccc(CC2SC(=O)NC2=O)cc1)c1ccccn1` (stereo not given), the outcome is reported as “inactive”.
In the case of `CCCCCCCCC=O`, the outcome is reported as “inactive”.
In the case of `C=C[Si](OCC)(OCC)OCC`, the outcome is reported as “inactive”.
With `CC(C)(COC(=O)c1ccccc1)COC(=O)c1ccccc1` the outcome was “inactive”.
For `O=C(O)c1cn(-c2ccc(F)cc2)c2cc(N3CCNCC3)c(F)cc2c1=O`, the outcome was “inactive”.
For `CCCCC(CC)COCCC#N` (stereo not given), the outcome was “inactive”.
`CC(=O)[C@H]1CC[C@H]2[C@@H]3CC=C4C[C@@H](O)CC[C@]4(C)[C@H]3CC[C@]12C` was tested, and the outcome was “inactive”.
For `Nc1cc([N+](=O)[O-])ccc1Cl`, the outcome was “inactive”.
For `O=C=NC1CCC(CC2CCC(N=C=O)CC2)CC1` (stereo not given), the outcome was “inactive”.
With `CCCCC(CC)COC(=O)/C=C\C(=O)OCC(CC)CCCC` (stereo not given) the outcome was “inactive”.
In the case of `CC(C)c1ccc(C(C)C)cc1`, the outcome is reported as “inactive”.
